68 compounds from ChEMBL document CHEMBL4513216, “Probing the Open Global Health Chemical Diversity Library for Multistage-Active Starting Points for Next-Generation Antimalarials” (ACS Infect Dis, 2020) can be followed below.

Among all 65,000 compounds or so, about 2,100 (3.2%) showed an effect of 50% or more. The median lay at about -52%. The list comes from a sample in which strong results are over-represented; it also holds similar structures and randomly drawn compounds.

This assay relates to Plasmodium falciparum. Description: Screen against P. falciparum Asexual Blood Stage (ABS), at 5uM. It counts as functional, Dd2. The note with it: tested at 5 uM.
Turning to `COC(=O)CNC(=O)c1cn(Cc2ccccc2F)nn1`, the INHIBITION is listed as -63.8%. Regarding `c1ccc(CN2C[C@@H]3OCCN(CC4CCCO4)[C@@H]3C2)nc1` (stereo partly drawn), the INHIBITION is on record as -0.326%. On to `c1cc(COC[C@@H]2CCC[C@@]23CNCCO3)ccn1`, for which the INHIBITION is listed as 7.1%. Under `CC(C)c1n[nH]c(C(=O)Nc2ccccn2)c1Br` stands 84.6%. Consider `Fc1ccc2c(C3=CCN(Cc4nnc(C5CCC5)o4)CC3)c[nH]c2c1`, for which the INHIBITION is given as 83.9%. Under `CCCN1C[C@@H]2CC[C@H]1CN(C(=O)Cn1c(C)cc(C)nc1=O)C2` stands -79.2%; under `CCc1ccc(CN2CC[C@@H]3NC(=O)CC[C@@H]32)o1`, 11.1%; under `Cc1cc(CN2CC[C@H]3C[C@H](C(=O)N(C)C)O[C@@H]3C2)no1`, -20.9%. With `CN(C)C[C@@H]1CN(C2CCN(c3ccccc3Cl)CC2)C[C@@H]1CO`, the INHIBITION is on record as 74%. The same measure for `FC(F)CN1CCOC(Cn2cccn2)C1` (stereo not drawn): -69.4%; for `Cc1ccc(C(O)CN2CCN(Cc3nccn3C)CC2)cc1C` (stereo not drawn): 80.4%; for `c1cnc(N2CCOC3(COCCN(Cc4cc[nH]n4)C3)C2)nc1` (stereo not drawn): -27.9%.

In the case of `CCN1CCC2(CC1)CC(NCc1cccc(C)n1)c1ccccc1O2` (stereo not drawn), the INHIBITION was 91.3%.

Turning to `O=C(CCc1ccccc1)N1C[C@H]2CCN[C@H]2C1`, the INHIBITION is recorded as -6.16%. As to `OCCCN(CCc1cccc(F)c1)C1CC1`, the INHIBITION is -63.8%.

On to `CCN(CC)C[C@H]1CN2CC[C@H]1C[C@@H]2CNC(=O)Nc1ccsc1`, for which the INHIBITION worked out at 8.11%. Under `COc1ccc(Cl)cc1CNCCCn1ccnc1` stands 82.3%; under `O=C(c1ccoc1)N1CCC2(CC1)C(=O)N(CC1CC1)c1ccccc12`, 74.7%; under `CO[C@@H]1CC[C@H]2[C@H]1OCCN2CC1CC1`, -30.3%. Under `Cc1cc(C(=O)NCC(=O)N2CCOCC2)nn1C(C)(C)C` stands -113%. Take `N#Cc1cccc(CN2C[C@@H]3CN(c4ncccn4)C[C@@H]3C2)c1`: the INHIBITION is reported as 19%. Turning to `CN(C)c1nc2c(c(NCc3cc(O)ncn3)n1)CCCC2`, the INHIBITION is 89.4%. The same measure for `N#Cc1cccc(C(=O)NS(=O)(=O)c2ccc(C#N)c(Cl)c2)c1`: -49.2%; for `CN(C)C(=O)[C@H]1C[C@H]2OCC[C@H]2N(Cc2ccccn2)C1`: -13.3%; for `Cc1csc(CN2C[C@@H]3CN(C)CCO[C@@H]3C2)n1`: -19.5%. The same measure for `O=C(C[C@@H]1COC[C@H]2CN(C3CCC3)C[C@@H]12)NCc1cccnc1`: -138%; for `Cc1cccc(CN2C[C@H]3CCC[C@@]3(COCc3csc(C)n3)C2)n1`: 82%; for `Cc1n[nH]c2c1C(c1ccc(F)cc1)SCC(=O)N2` (stereo not drawn): -4.37%. For `CN(C)[C@@H]1CN(C(=O)Cc2ccc(F)cc2)[C@@H]2CCCO[C@H]12`, the INHIBITION was -29.9%. Under `Fc1cnc(N2CC3(CCN(CC4CC4)C3)C2)nc1` stands -62.7%; under `O=C1N(Cc2ccccn2)C[C@H]2CN(C3CCOCC3)CCN12`, -92.3%. For `Cc1cccc(Nc2ccc(C3CCCCN3)cn2)n1` (stereo not drawn), the INHIBITION turned out to be 81.4%.

`Cc1nnc([C@@H]2CC[C@@H]3[C@@H](CCN3Cc3ccccn3)O2)o1`: the INHIBITION is on record as -18%. With `CN1CCC2(CCN(C(=O)c3cccnc3)C2)C1` (stereo not drawn), the INHIBITION was determined as -11.5%. For the compound `CCc1cccc2c(CC(=O)N(C)CCN(C)C)c(C)[nH]c12`, the INHIBITION amounted to 18.4%. The same measure for `COCC(=O)N1C[C@@H]2OCCN(Cc3c(C)noc3C)[C@@H]2C1`: -93.2%; for `N#Cc1cccnc1NCCNC(=O)N1CCN2CCCCC2C1` (stereo not drawn): -90.5%. Under `c1cnc(NC[C@@H]2CCC[C@@H]3CN(Cc4cccnc4)C[C@@H]32)nc1` stands 42.2%. Regarding `COc1cccc(Cn2cc(C3=CCN(CC(=O)N(C)C)CC3)cn2)c1`, the INHIBITION came to -27.6%.

`COCCn1cncc1CN1CCC(C(C)=O)(c2ccccc2)CC1`: the INHIBITION worked out at -20.6%.

Turning to `Cc1ccc(CN2CC3(CCN(C(=O)c4cccnc4)C3)C2)o1`, the INHIBITION is -143%.

Take `O=S1(=O)NCC2(CCNCC2)COc2ccccc21`: the INHIBITION is on record as -55.2%.

For `Fc1cnc(N2CCOCC3(CCCNC3)C2)nc1` (stereo not drawn), the INHIBITION amounted to -11.2%. The same measure for `Cn1cc(CN2CCC3(CCCN3Cc3cccnc3)CC2)cn1`: -18.8%; for `CC[C@H]1CN2CC[C@H]1C[C@@H]2CNCc1cccc(C#N)c1`: 34.8%. For the compound `CCS(=O)(=O)N1CCc2c(CN3CCOCC3)cncc2C1`, the INHIBITION worked out at -10.2%.

`CC(C)C[C@H](N)COc1cccc(F)c1Oc1cccc(Cl)c1`: the INHIBITION was found to be 85.5%. The same measure for `COc1ccc(NC(=O)Nc2cnc(N3CCN(C)CC3)nc2)cc1Cl`: 87.9%.

For `COc1cccc(CCNCc2c(C)nn(C)c2N(C)C)c1`, the INHIBITION is reported as 49%. Turning to `CCc1nnc(CN(C)C(=O)CN2CC(c3ccccc3)CC2=O)o1` (stereo not drawn), the INHIBITION is on record as -112%.

On to `c1ccc(CN2CCC3(CC2)CCN(Cc2cccnc2)C3)nc1`, for which the INHIBITION is listed as 21%.

Consider `Cc1cccnc1CN(C)CC1(O)CCCN(CC2CCCCC2)C1=O` (stereo not drawn), for which the INHIBITION is given as 44.3%. The same measure for `N[C@H]1CN(CCOc2ccc(F)cc2)C[C@@H]1C1CC1`: 76.5%. In the case of `CC(O)CN1CCN(C(=O)Cc2ccccc2Cl)CC1` (stereo not drawn), the INHIBITION was -179%. Consider `Cc1ccc2c(n1)N(CCn1cccn1)CCN(CC1CC1)C2`, for which the INHIBITION was 77.6%. In the case of `Cc1cccc(N2CCN(C(=O)CCc3c(C)noc3Cl)CC2)c1`, the INHIBITION stood at 86.3%. Regarding `CN(C)CCN1CCO[C@H]2CN(Cc3ccccn3)C[C@H]21`, the INHIBITION is recorded as 11.1%. In the case of `CCC(O)CN1CCN(C(=O)Cc2ccc(OC)cc2OC)CC1` (stereo not drawn), the INHIBITION is on record as -2.14%.

Regarding `CN1CCOC(CN(C(=O)CN2CCCC2=O)c2nccs2)C1` (stereo not drawn), the INHIBITION is listed as -55.7%. The same measure for `N#Cc1ccc(NC2CCN(c3ncccn3)CC2)cc1Cl`: -47.7%; for `CCc1ccccc1Nc1noc2c1CN(C(=O)CCOC)CC2`: 85.1%; for `CCc1[nH]c(C2(N)CCCC2)nc(=O)c1C`: -32.3%. Under `O=C(Cc1cnccn1)N1C[C@@H]2CC[C@H]1CN(Cc1cscn1)C2` stands -120%; under `O=C(Nc1cccnc1)[C@H]1COC[C@H]2CN(C3CCCC3)C[C@H]21`, 12.5%; under `O=C1CC[C@H]2[C@H](CCN2Cc2ccccn2)N1CC1CCOCC1`, -82.3%. On to `Cc1ccc(CN2C[C@@H]3CCCO[C@@H]3[C@H](N(C)Cc3ccco3)C2)s1`, for which the INHIBITION came to 74.2%. Under `Cn1ncc2c(N3CCCN4CCC[C@H]4C3)nc(C(C)(C)C)nc21` stands -68.8%; under `CCN(Cc1cccnc1)CC1CCCO1` (stereo not drawn), -162%.
